# Inconclusive results are not listed. A call without a number means that no potency is given here. Values without a mark were called inactive. Calls of active or inactive are those of the source. Unless noted, calls come from the whole dose curve; as a rule, active = well fitted curve in the direction sought with a large enough effect in the repeat runs; inconclusive = weak or mixed curves; inactive = no such curve, though single readings can be large; an effect the other way counts as inactive or inconclusive.
# Experiments:
# [1] = qHTS assay to identify small molecule that activate the aryl hydrocarbon receptor (AhR) signaling pathway - cell viability counter screen (AID 743086);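 note: HepG2 liver cells carrying the AhR DRE luciferase reporter; series mostly up to about 70 µM; nearly all actives have a fitted effect of over 45% in size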
# How it was run: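 HepG2-AhR-luc (HG2L7.5c1) cells, 4000/well, treated 24 h at 37 C with compound; viability measured as CellTiter-Fluor fluorescence after 30 min in the same wells as the luciferase read.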
# [2] = target: Peroxisome proliferator-activated receptor gamma (Homo sapiens) (UniProt P37231); test: qHTS assay to identify small molecule agonists of the peroxisome proliferator-activated receptor gamma (PPARg) signaling pathway (AID 743094; active = well fitted activation curve with a large enough effect in the signal ratio in the repeat runs, not every such curve was filed as active; the % refers to the signal ratio)
# How it was run: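 GeneBLAzer PPARg UAS-bla HEK293H cells carrying a stably integrated beta-lactamase reporter were pre-incubated 5 h at 37C, then exposed to compounds in DMSO for 17 h at 37C; LiveBLAzer B/G FRET substrate was added for 1 h at room temperature and fluorescence read.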
# [3] = target: Peroxisome proliferator-activated receptor gamma (Homo sapiens) (UniProt P37231); test: qHTS assay to identify small molecule antagonists of the peroxisome proliferator-activated receptor gamma (PPARg) signaling pathway (AID 743191; calls by dose curve; note: series mostly up to about 63 µM; nearly all actives have a fitted effect of over 30% in size)
# How it was run: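 GeneBLAzer PPARg UAS-bla HEK293H cells, 5 h post-plating, exposed to compounds 17 h at 37C. LiveBLAzer B/G FRET substrate added for 1 h at room temperature; beta-lactamase reporter read by fluorescence intensity.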
# [4] = qHTS assay to identify small molecule antagonists of the peroxisome proliferator-activated receptor gamma (PPARg) signaling pathway - cell viability counter screen (AID 743194); note: nearly all actives have a fitted effect of over 55% in size
# How it was run: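 Cytotoxicity counter screen in PPARg-bla HEK293H cells, same wells as reporter assay. Compounds plus 50 nM rosiglitazone (final) for 17 h at 37 C, then viability read by CellTiter-Glo luminescence.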
# [5] = qHTS assay for small molecule agonists of the antioxidant response element (ARE) signaling pathway (AID 743202; active = well fitted activation curve with a large enough effect in the signal ratio in the repeat runs, not every such curve was filed as active; the % refers to the signal ratio; note: potency is the fitted concentration of half-maximal effect)
# How it was run: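 Agonist mode reporter screen: HepG2 cells with ARE-controlled beta-lactamase are incubated with test compounds for 16 h at 37 C, and beta-lactamase activity is measured as fluorescence of cleaved B/G FRET substrate.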
# [6] = qHTS assay for small molecule agonists of the antioxidant response element (ARE) signaling pathway - cell viability counter screen (AID 743203; calls by dose curve; note: nearly all actives have a fitted effect of over 55% in size)
# How it was run: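 CellSensor ARE-bla HepG2 cells, 2,000 per well, rested 5 hrs at 37C/5% CO2, then exposed to compound in DMSO for 16 hrs; viability read as CellTiter-Glo luminescence after 30 min at room temperature, in the reporter wells.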
# [7] = qHTS assay for small molecule activators of the heat shock response signaling pathway - cell viability counter screen (AID 743209); note: nearly all actives have a fitted effect of over 50% in size
# How it was run: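 CellSensor HSE-bla HeLa cells, plated overnight at 37 C/5% CO2, were exposed to compounds in DMSO for 5 h at 37 C. Viability was then read in the same wells by CellTiter-Glo luminescence after 30 min at room temperature.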
# [8] = qHTS assay for small molecule activators of the heat shock response signaling pathway (AID 743210; active = well fitted activation curve with a large enough effect in the signal ratio in the repeat runs, with a control signal flat, not every such curve was filed as active; the % refers to the signal ratio;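 note: HeLa cells with beta-lactamase reporter driven by heat shock elements; series mostly up to about 63 µM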)
# How it was run: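 Quantitative high-throughput format using an engineered HeLa line in which heat shock response elements drive beta-lactamase; after 5 h with compound, cells received a B/G FRET substrate and fluorescence was read.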
# [9] = qHTS assay to identify small molecule agonists of the peroxisome proliferator-activated receptor delta (PPARd) signaling pathway - cell viability counter screen (AID 743211); note: nearly all actives have a fitted effect of over 55% in size
# How it was run: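 PPARd-bla HEK293H cells (UAS-beta-lactamase reporter) were treated with compounds for 17 h at 37 C. Viability was then read in the same wells by CellTiter-Glo luminescence after 30 min at room temperature.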
# [10] = target: Peroxisome proliferator-activated receptor delta (Homo sapiens) (UniProt Q03181); test: qHTS assay to identify small molecule agonists of the peroxisome proliferator-activated receptor delta (PPARd) signaling pathway (AID 743212; calls by dose curve)
# How it was run: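 Quantitative high-throughput agonist screen in a HEK293H beta-lactamase reporter line under UAS control. Compounds in DMSO, at 37 C. Fluorescence read after 2 h with FRET substrate at room temperature.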
# [11] = target: Peroxisome proliferator-activated receptor delta (Homo sapiens) (UniProt Q03181); test: qHTS assay to identify small molecule antagonists of the peroxisome proliferator-activated receptor delta (PPARd) signaling pathway (AID 743215; active = well fitted inhibition curve with a large enough effect in the signal ratio in the repeat runs, not every such curve was filed as active; the % refers to the signal ratio;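 note: cells stimulated with agonist L165041 at 300 nM final during compound exposure; series mostly up to about 62 µM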)
# How it was run: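 PPARd UAS-bla HEK293H cells were pre-incubated 5 h at 37 C, then given test compounds in DMSO plus agonist L165041 (300 nM final). After 17 h at 37 C, beta-lactamase FRET substrate was added; fluorescence read after 2 h at room temperature.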
# [12] = qHTS assay to identify small molecule agonists of the farnesoid-X-receptor (FXR) signaling pathway - cell viability counter screen (AID 743218); note: nearly all actives have a fitted effect of over 45% in size
# How it was run: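 FXR-UAS-bla HEK 293T cells, plated 5 h at 37 C, were exposed to compounds for 16 h at 37 C. CellTiter-Glo was then added to the same wells as the bla readout; luminescence read after 30 min at room temperature.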
# [13] = qHTS assay to identify small molecule antagonists of the farnesoid-X-receptor (FXR) signaling pathway - cell viability counter screen (AID 743221; active = well fitted cell-killing curve with a large enough effect in the repeat runs, not every such curve was filed as active; note: nearly all actives have a fitted effect of over 50% in size)
# How it was run: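 FXR-UAS-bla HEK 293T cells were treated with test compounds plus chenodeoxycholic acid (50 uM final) for 16 h at 37 C. Cell viability in the same wells was then read as CellTiter-Glo luminescence after 30 min at room temperature.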
# [14] = target: Vitamin D3 receptor (Homo sapiens) (UniProt P11473); test: qHTS assay to identify small molecule antagonists of the vitamin D receptor (VDR) signaling pathway (AID 743223; active = well fitted inhibition curve with a large enough effect in the signal ratio in the repeat runs, not every such curve was filed as active; the % refers to the signal ratio)
# How it was run: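 VDR-bla cells were plated, incubated 4 h at 37C, then given compound and 1alpha,25-dihydroxyvitamin D3 (3 nM final). After 16 h at 37C, LiveBLAzer B/G FRET substrate was added for 2 h at room temperature and fluorescence read.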
# [15] = qHTS assay to identify small molecule agonists of the vitamin D receptor (VDR) signaling pathway - cell viability counter screen (AID 743224); note: series mostly up to about 63 µM; nearly all actives have a fitted effect of over 50% in size
# How it was run: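 VDR-bla cells were preincubated 4 h at 37C/5% CO2, then exposed to compounds for 16 h. After the 2 h room-temperature bla FRET read, CellTiter-Glo was added to the same wells and luminescence read after 30 min.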
# [16] = target: Aryl hydrocarbon receptor (Homo sapiens) (UniProt P35869); test: qHTS assay to identify small molecule that activate the aryl hydrocarbon receptor (AhR) signaling pathway (AID 743085);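 note: HG2L7.5c1 human HepG2 liver cells with stably integrated DRE-driven firefly reporter; series mostly up to about 70 µM; nearly all actives have a fitted effect of over 15% in size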
# How it was run: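 HepG2 cells (HG2L7.5c1) stably carrying a firefly luciferase reporter driven by 20 dioxin responsive elements were exposed to compound for 24 h at 37C after a 5 h settling period; luminescence rise (ONE-Glo) indicated activation.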
# [17] = qHTS assay to identify small molecule antagonists of the peroxisome proliferator-activated receptor delta (PPARd) signaling pathway - cell viability counter screen (AID 743213); note: nearly all actives have a fitted effect of over 50% in size
# How it was run: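 Cytotoxicity counter screen: CellTiter-Glo luminescence read 30 min after addition, in the same wells as the reporter assay. There, PPARd UAS-bla HEK293H cells (3000/well) were treated 17 h at 37 C with compound and 300 nM L165041.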
# [18] = target: Vitamin D3 receptor (Homo sapiens) (UniProt P11473); test: qHTS assay to identify small molecule agonists of the vitamin D receptor (VDR) signaling pathway (AID 743222; calls by dose curve)
# How it was run: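 VDR-bla cells were plated 4 h at 37C/5% CO2, then exposed to compounds in DMSO for 16 h. After LiveBLAzer B/G FRET substrate addition and 2 h at room temperature, beta-lactamase reporter fluorescence was read.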
# [19] = target: Bile acid receptor (Homo sapiens) (UniProt Q96RI1); test: qHTS assay to identify small molecule antagonists of the farnesoid-X-receptor (FXR) signaling pathway (AID 743217; active = well fitted inhibition curve with a large enough effect in the signal ratio in the repeat runs, not every such curve was filed as active; the % refers to the signal ratio)
# How it was run: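 FXR-UAS-bla HEK 293T cells pre-incubated 5 h at 37 °C, then exposed to compounds with chenodeoxycholic acid (50 uM final) for 16 h at 37 °C. Beta-lactamase reporter read by LiveBLAzer B/G FRET substrate fluorescence after 2 h at room temperature.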
# [20] = target: Bile acid receptor (Homo sapiens) (UniProt Q96RI1); test: qHTS assay to identify small molecule agonists of the farnesoid-X-receptor (FXR) signaling pathway (AID 743220; active = well fitted activation curve with a large enough effect in the signal ratio in the repeat runs, not every such curve was filed as active; the % refers to the signal ratio)
# How it was run: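 Beta-lactamase reporter under UAS control in GeneBLAzer FXR HEK 293T cells (5000/well) measured with LiveBLAzer FRET substrate after 2 h at room temperature. Compound exposure lasted 16 h at 37C.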
# Sequence of Peroxisome proliferator-activated receptor gamma (Homo sapiens) (P37231 whole entry, looked up): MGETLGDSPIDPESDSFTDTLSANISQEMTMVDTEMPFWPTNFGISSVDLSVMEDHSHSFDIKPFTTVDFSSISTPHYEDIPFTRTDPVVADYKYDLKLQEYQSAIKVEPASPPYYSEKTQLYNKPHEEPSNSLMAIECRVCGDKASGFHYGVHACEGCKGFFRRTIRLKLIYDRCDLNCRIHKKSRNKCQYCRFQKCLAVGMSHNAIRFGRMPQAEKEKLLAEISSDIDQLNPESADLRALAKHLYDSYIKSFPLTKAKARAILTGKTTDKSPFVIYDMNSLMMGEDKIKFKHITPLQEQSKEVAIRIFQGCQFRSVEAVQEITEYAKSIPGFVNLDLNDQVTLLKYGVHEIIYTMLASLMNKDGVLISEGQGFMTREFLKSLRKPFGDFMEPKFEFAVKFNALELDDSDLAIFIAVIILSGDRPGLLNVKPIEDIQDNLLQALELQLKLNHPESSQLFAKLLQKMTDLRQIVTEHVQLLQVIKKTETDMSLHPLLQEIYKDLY
# Sequence of Peroxisome proliferator-activated receptor delta (Homo sapiens) (Q03181 whole entry, looked up): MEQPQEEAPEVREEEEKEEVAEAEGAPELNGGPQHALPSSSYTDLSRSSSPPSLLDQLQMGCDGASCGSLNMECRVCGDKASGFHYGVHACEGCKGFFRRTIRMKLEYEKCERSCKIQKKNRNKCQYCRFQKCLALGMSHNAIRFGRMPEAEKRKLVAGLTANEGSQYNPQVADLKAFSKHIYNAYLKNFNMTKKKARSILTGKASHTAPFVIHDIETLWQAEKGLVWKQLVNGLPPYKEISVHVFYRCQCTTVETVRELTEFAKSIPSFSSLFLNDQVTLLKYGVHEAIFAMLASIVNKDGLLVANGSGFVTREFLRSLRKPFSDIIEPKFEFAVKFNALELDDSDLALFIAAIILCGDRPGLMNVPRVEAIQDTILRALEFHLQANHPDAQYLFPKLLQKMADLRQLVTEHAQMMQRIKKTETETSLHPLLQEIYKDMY
# Sequence of Bile acid receptor (Homo sapiens) (Q96RI1 whole entry, looked up): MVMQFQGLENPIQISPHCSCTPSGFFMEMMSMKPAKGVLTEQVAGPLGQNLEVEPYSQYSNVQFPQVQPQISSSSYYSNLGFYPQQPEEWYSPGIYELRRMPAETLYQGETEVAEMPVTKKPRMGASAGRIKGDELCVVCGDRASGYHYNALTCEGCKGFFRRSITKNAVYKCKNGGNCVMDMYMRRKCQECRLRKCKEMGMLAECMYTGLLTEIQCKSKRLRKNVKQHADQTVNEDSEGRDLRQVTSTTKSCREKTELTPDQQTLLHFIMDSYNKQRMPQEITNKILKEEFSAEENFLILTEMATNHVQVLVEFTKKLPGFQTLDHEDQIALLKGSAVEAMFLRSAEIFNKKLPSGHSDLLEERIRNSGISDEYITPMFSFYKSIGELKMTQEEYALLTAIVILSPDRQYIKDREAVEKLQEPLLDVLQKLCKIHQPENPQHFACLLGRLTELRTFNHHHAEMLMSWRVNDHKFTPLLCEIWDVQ
# Sequence of Vitamin D3 receptor (Homo sapiens) (P11473 whole entry, looked up): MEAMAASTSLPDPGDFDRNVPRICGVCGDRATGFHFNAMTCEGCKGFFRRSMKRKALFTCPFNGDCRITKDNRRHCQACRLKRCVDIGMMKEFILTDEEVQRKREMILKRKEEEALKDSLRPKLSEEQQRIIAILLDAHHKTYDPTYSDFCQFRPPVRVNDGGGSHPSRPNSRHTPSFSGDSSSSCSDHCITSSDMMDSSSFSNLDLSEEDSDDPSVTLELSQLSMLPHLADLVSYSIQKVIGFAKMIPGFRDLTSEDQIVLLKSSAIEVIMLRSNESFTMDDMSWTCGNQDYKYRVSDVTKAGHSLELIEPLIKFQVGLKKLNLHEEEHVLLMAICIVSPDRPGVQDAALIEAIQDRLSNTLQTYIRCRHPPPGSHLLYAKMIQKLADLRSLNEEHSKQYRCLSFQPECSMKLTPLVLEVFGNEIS
# Sequence of Aryl hydrocarbon receptor (Homo sapiens) (P35869 whole entry, looked up): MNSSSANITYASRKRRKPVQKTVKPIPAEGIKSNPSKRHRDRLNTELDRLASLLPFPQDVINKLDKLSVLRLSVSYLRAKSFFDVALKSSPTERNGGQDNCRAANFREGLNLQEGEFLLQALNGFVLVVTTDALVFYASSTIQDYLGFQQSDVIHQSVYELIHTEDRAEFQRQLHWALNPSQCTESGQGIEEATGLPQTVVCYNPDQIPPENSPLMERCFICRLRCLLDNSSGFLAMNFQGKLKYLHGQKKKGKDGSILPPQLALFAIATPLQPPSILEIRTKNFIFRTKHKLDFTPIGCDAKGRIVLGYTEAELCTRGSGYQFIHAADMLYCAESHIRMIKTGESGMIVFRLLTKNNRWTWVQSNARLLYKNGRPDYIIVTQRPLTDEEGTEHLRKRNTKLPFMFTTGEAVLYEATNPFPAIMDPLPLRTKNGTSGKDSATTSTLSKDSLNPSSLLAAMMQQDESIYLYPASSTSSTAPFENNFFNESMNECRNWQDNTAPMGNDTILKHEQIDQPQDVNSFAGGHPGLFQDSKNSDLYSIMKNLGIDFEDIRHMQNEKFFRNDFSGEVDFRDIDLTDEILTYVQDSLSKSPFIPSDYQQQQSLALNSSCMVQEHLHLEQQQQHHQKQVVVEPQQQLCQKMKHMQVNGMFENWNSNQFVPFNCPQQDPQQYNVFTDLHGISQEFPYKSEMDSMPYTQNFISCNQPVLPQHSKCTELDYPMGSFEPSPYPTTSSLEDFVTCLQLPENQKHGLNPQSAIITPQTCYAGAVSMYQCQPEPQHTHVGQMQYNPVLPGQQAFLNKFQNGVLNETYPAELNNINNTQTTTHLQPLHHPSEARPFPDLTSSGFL
Structure (SMILES),outcome [1],outcome [2],outcome [3],outcome [4],Potency [5],outcome [6],Potency [7],outcome [8],outcome [9],outcome [10],outcome [11],outcome [12],outcome [13],outcome [14],outcome [15],Potency [16],outcome [17],outcome [18],outcome [19],outcome [20]
C[n+]1ccccc1/C=N/O,inactive,inactive,inactive,inactive,inactive,inactive,inactive,inactive,inactive,inactive,inactive,inactive,inactive,inactive,inactive,–,–,–,–,–
O=C(c1ccccc1)c1cccc(O)c1,inactive,inactive,–,–,–,inactive,inactive,inactive,inactive,inactive,–,inactive,–,inactive,inactive,inactive,inactive,inactive,–,–
CCCC(C)C(O)CC (centres undefined),inactive,inactive,–,–,inactive,inactive,–,–,inactive,–,–,inactive,inactive,–,inactive,inactive,inactive,inactive,inactive,inactive
O=C(CCBr)N1CCN(C(=O)CCBr)CC1,inactive,–,inactive,inactive,13.3 µM (active),inactive,inactive,–,–,inactive,inactive,inactive,inactive,–,inactive,inactive,inactive,inactive,inactive,inactive
CCOc1ccccc1OCCN[C@H](C)Cc1ccc(OC)c(S(N)(=O)=O)c1,inactive,–,–,inactive,inactive,inactive,inactive,–,inactive,–,–,inactive,inactive,inactive,inactive,inactive,–,inactive,–,–
C=CCCCCCCCCOC(C)=O,inactive,inactive,–,–,inactive,inactive,inactive,–,inactive,–,–,inactive,inactive,–,inactive,inactive,–,–,inactive,inactive
O=C(O)P(=O)(O)O,inactive,–,–,inactive,inactive,inactive,inactive,inactive,inactive,inactive,inactive,inactive,inactive,–,inactive,inactive,inactive,inactive,inactive,inactive
O=C(O)Cc1c(Cl)ccc(Cl)c1Cl,–,–,inactive,inactive,inactive,inactive,inactive,inactive,inactive,inactive,inactive,inactive,inactive,–,inactive,inactive,inactive,–,inactive,inactive
CN(C)c1ccncc1,inactive,–,–,inactive,inactive,inactive,inactive,inactive,inactive,inactive,inactive,inactive,inactive,inactive,inactive,inactive,inactive,inactive,–,–
Cc1ccc(Br)cc1,inactive,inactive,inactive,inactive,inactive,inactive,inactive,inactive,inactive,inactive,inactive,inactive,inactive,inactive,inactive,–,inactive,inactive,–,–
CC(C)(C)c1ccc(N)cc1,inactive,inactive,inactive,inactive,inactive,inactive,inactive,inactive,–,inactive,inactive,–,inactive,–,inactive,–,inactive,inactive,–,–
CCO[Si](CC(C)C)(OCC)OCC,inactive,–,–,–,–,inactive,inactive,inactive,–,inactive,inactive,inactive,inactive,–,–,inactive,–,inactive,inactive,inactive
O=C1CC2(CCCC2)CC(=O)N1CCNCC1COc2ccccc2O1 (centres undefined),inactive,–,–,inactive,inactive,inactive,inactive,–,inactive,–,–,inactive,inactive,inactive,inactive,inactive,inactive,–,inactive,inactive
CC(=O)OC1CCC(C(C)(C)C)CC1 (centres undefined),inactive,–,–,inactive,inactive,inactive,inactive,inactive,–,inactive,inactive,inactive,inactive,–,inactive,inactive,inactive,inactive,–,–
CC(C)C[P+](C)(CC(C)C)CC(C)C,inactive,inactive,–,inactive,inactive,inactive,inactive,–,inactive,inactive,inactive,inactive,inactive,inactive,inactive,–,inactive,inactive,inactive,inactive
CCCCc1ccc(Cl)cc1,inactive,inactive,inactive,inactive,–,inactive,inactive,inactive,–,inactive,inactive,inactive,inactive,–,inactive,–,inactive,inactive,inactive,inactive

# From PubChem BioAssay (Tox21)
